Here are results for 8 compounds from PubChem BioAssay (NCI).

Structures are written as SMILES. Compounds without any hit were thinned out: in the full panel of roughly 83,000, 20% have a hit.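 Testing used 96-well plates and a 48-hour single-concentration exposure. Example: -40 means 40% of the starting cells died.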 Values without a mark were called inactive. The source made the active and inactive calls. The calls were made as follows: active = growth percent below 10; inactive = the rest.

Among the test systems are SR leukemia; RPMI-8226 leukemia; OVCAR-8 ovarian; OVCAR-5 ovarian; OVCAR-4 ovarian; SK-OV-3 ovarian; IGROV1 ovarian; OVCAR-3 ovarian; HS 578T breast; NCI/ADR-RES ovarian; T-47D breast; BT-549 breast; MDA-MB-435 melanoma; SW-620 colon; MCF7 breast; HCT-116 colon; HCC-2998 colon; KM12 colon.
What all share (experiment): NCI-60 one-dose screen, 48 h (100 = growth as untreated, 0 = no growth, -100 = all killed)
Holding throughout (conditions): 10 µM unless noted

Consider `COc1ccc(OC)c(Nc2nnc(-c3ccc(Cl)cc3)o2)c1`, for which the growth with SR leukemia is 79.7%; in the assay with RPMI-8226 leukemia, 90.4%; in the assay on OVCAR-8 ovarian, 85.5%; with OVCAR-5 ovarian, 82.4%; with OVCAR-4 ovarian, 10.5%; in the assay with SK-OV-3 ovarian it was 90.7%. The growth with IGROV1 ovarian is 81.1%; in the assay with OVCAR-3 ovarian, 31.8%; in the assay on HS 578T breast, 51.4%; in the assay on NCI/ADR-RES ovarian, 71.9%; with T-47D breast, 59.9%; with BT-549 breast, 81.9%. In addition, the growth in the assay on MDA-MB-435 melanoma is 84.6%; in the assay on SW-620 colon it was 86.2%; in the assay on MCF7 breast it was 91.6%; in the assay on HCT-116 colon it was 31.1%; with HCC-2998 colon, 104%; with KM12 colon, 66.4%.
As to `COc1cc(C2Cc3ncccc3-c3[nH]c(=O)c4cccnc4c32)cc(OC)c1OC` (centres undefined), the growth in the assay with SR leukemia is 11.8%; with RPMI-8226 leukemia, 37.6%; with OVCAR-8 ovarian, 17.3%; in the assay with OVCAR-5 ovarian, 52.2%; with OVCAR-4 ovarian, 58%; in the assay with SK-OV-3 ovarian, 15.3%. The growth in the assay on IGROV1 ovarian was 48.6%; in the assay on OVCAR-3 ovarian it was -11.3% (active); in the assay on HS 578T breast, 41.9%; in the assay on NCI/ADR-RES ovarian, 31.1%; in the assay with T-47D breast, 45.6%; with BT-549 breast it was 40.6%. Moreover, the growth is -50.3% (active) in the assay on MDA-MB-435 melanoma; 26.7% with SW-620 colon; 16% in the assay with MCF7 breast; 13.8% in the assay on HCT-116 colon; 25.1% with HCC-2998 colon; 23% in the assay with KM12 colon.
In the case of `CCOC(=O)c1c(-c2ccccc2)n2c(=O)cc(C)c3c(O)c(O)cc1c32`, the growth was 22.4% with SR leukemia; 36.5% in the assay on RPMI-8226 leukemia; 29.1% in the assay with OVCAR-8 ovarian; 70.1% in the assay with OVCAR-5 ovarian; 15.4% in the assay with OVCAR-4 ovarian; 76.3% with SK-OV-3 ovarian. Besides, the growth in the assay on IGROV1 ovarian was 61.2%; in the assay with OVCAR-3 ovarian, 0.992% (active); with HS 578T breast it was 87.7%; with NCI/ADR-RES ovarian, 15.3%; in the assay with T-47D breast it was 55%; with BT-549 breast, 89.8%. Further, the growth in the assay on MDA-MB-435 melanoma was 79.7%; in the assay with SW-620 colon, 55.4%; in the assay on MCF7 breast, 29.9%; in the assay on HCT-116 colon, 24.5%; with HCC-2998 colon it was 61.3%; with KM12 colon, 64.3%.
With `CCN(CC)c1ccc(/C=N/NC(=O)c2ccc(Nc3ccnc(C(F)(F)F)c3)cc2)c(O)c1`, the growth with SR leukemia was 153%; with RPMI-8226 leukemia, 20%; with OVCAR-8 ovarian, 44.6%; in the assay on OVCAR-5 ovarian, 32.5%; with OVCAR-4 ovarian, 32.4%; with SK-OV-3 ovarian, 10.1%. For the same compound, the growth in the assay on IGROV1 ovarian was 39.3%; in the assay on OVCAR-3 ovarian, 44%; in the assay on HS 578T breast it was 64.9%; with NCI/ADR-RES ovarian, 26.3%; in the assay with T-47D breast it was -2.74% (active); in the assay with BT-549 breast, -2.72% (active). In addition, the growth is 17.5% in the assay with MDA-MB-435 melanoma; 41.5% in the assay with SW-620 colon; 13.9% in the assay with MCF7 breast; 23.6% with HCT-116 colon; 38.3% in the assay with HCC-2998 colon; 24.6% in the assay on KM12 colon.
Consider `CC(C)CCC[C@@H](C)C1CCC2C3CCC4=C/C(=N/OCCN(C)C)CC[C@]4(C)C3CC[C@@]21C` (some centres undefined), for which the growth was 62.2% in the assay with SR leukemia; 78.4% in the assay on RPMI-8226 leukemia; 104% in the assay with OVCAR-8 ovarian; 83.9% in the assay on OVCAR-5 ovarian; 88.5% with OVCAR-4 ovarian; 93.8% in the assay with SK-OV-3 ovarian. The growth is 48.9% in the assay on IGROV1 ovarian; 89.5% with OVCAR-3 ovarian; 83.8% in the assay on HS 578T breast; 89.6% in the assay with NCI/ADR-RES ovarian; 87.4% in the assay on T-47D breast; 90.5% in the assay on BT-549 breast. Also, the growth with MDA-MB-435 melanoma is 102%; with SW-620 colon, 91.1%; with MCF7 breast, 91.9%; with HCT-116 colon, 83.9%; with HCC-2998 colon, 80.8%; in the assay with KM12 colon, 87.4%.
Consider `O=C1CCC(C(=O)NN(c2ccccc2)c2ccccc2)N1` (centres undefined), for which the growth with SR leukemia is 19.7%; in the assay with RPMI-8226 leukemia, 17.8%; with OVCAR-8 ovarian, 103%; in the assay with OVCAR-5 ovarian, 99.2%; in the assay with OVCAR-4 ovarian, 103%; in the assay on SK-OV-3 ovarian, 96.6%. Further, the growth with IGROV1 ovarian is 105%; in the assay with OVCAR-3 ovarian it was 95.4%; in the assay with HS 578T breast it was 95.8%; in the assay with NCI/ADR-RES ovarian it was 111%; in the assay on T-47D breast it was 103%; in the assay with BT-549 breast, 30.2%. Also, the growth is 93.8% in the assay with MDA-MB-435 melanoma; 100% in the assay on SW-620 colon; 98% in the assay with MCF7 breast; 15.5% in the assay on HCT-116 colon; 110% with HCC-2998 colon; 87.3% in the assay on KM12 colon.
Regarding `CCOC(=O)c1c(C)nc2ccccc2c1/C=C/c1ccc(OC)cc1`, the growth is 56.6% with SR leukemia; 41.8% in the assay with RPMI-8226 leukemia; 57.6% in the assay with OVCAR-8 ovarian; 89.1% in the assay with OVCAR-5 ovarian; 54.6% with OVCAR-4 ovarian; 76.1% with SK-OV-3 ovarian. Further, the growth was 66% with IGROV1 ovarian; 73.9% in the assay with OVCAR-3 ovarian; 81.6% with HS 578T breast; 31.2% with NCI/ADR-RES ovarian; 22.2% in the assay with T-47D breast; 53.3% in the assay on BT-549 breast. The growth with MDA-MB-435 melanoma was 61.7%; with SW-620 colon, 85.1%; in the assay on MCF7 breast, 63.9%; in the assay on HCT-116 colon it was 55.7%; in the assay on HCC-2998 colon, 77.8%; in the assay with KM12 colon, 70.7%.
For the compound `COc1cc2cc(NCc3ccc(OC(F)F)cc3)nc(C)c2cc1OC`, the growth was 53.1% in the assay with SR leukemia; 42.5% in the assay on RPMI-8226 leukemia; 71.3% with OVCAR-8 ovarian; 56.1% in the assay with OVCAR-5 ovarian; 74.2% in the assay on OVCAR-4 ovarian; 57.6% with SK-OV-3 ovarian. Also, the growth in the assay with IGROV1 ovarian was 48.2%; with OVCAR-3 ovarian, 77%; with HS 578T breast, 77.6%; in the assay with NCI/ADR-RES ovarian it was 56.3%; in the assay on T-47D breast, 71.1%; in the assay on BT-549 breast, 71.8%. The growth in the assay with MDA-MB-435 melanoma was 68.4%; in the assay on SW-620 colon, 47.9%; with MCF7 breast it was 86.1%; in the assay with HCT-116 colon it was 37.3%; in the assay on HCC-2998 colon, 78.2%; with KM12 colon, 82.8%.
